The text below walks through data of the supplement of paper PMC10849652.

About 7,900 targets were measured; listed, in parts, are those with a hit and a random draw of the rest. About 0.6% of all pairs of compound and target were hits.

UniProt P29966, sequence (P29966 whole entry, looked up): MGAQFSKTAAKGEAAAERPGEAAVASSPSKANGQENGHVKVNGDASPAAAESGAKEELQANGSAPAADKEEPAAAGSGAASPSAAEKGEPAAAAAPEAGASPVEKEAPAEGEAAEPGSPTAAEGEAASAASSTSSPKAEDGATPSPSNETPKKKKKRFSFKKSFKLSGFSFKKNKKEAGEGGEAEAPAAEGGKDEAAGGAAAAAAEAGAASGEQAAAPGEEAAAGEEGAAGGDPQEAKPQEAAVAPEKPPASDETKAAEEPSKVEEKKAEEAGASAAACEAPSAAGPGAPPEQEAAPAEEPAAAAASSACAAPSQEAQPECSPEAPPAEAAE
UniProt O95232, sequence (O95232 whole entry, looked up): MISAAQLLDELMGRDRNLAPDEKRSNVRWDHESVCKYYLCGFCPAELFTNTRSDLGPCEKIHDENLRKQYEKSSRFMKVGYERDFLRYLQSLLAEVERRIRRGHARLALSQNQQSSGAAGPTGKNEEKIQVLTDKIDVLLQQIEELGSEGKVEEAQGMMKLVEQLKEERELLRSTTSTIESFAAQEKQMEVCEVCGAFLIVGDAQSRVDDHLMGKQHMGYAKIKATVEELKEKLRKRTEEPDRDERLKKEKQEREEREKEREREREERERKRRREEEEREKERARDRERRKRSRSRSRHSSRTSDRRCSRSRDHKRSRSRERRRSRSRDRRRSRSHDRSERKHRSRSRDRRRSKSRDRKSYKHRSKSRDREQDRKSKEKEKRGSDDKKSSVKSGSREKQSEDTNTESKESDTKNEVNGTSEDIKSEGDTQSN
UniProt Q9NQ29, sequence (Q9NQ29 whole entry, looked up): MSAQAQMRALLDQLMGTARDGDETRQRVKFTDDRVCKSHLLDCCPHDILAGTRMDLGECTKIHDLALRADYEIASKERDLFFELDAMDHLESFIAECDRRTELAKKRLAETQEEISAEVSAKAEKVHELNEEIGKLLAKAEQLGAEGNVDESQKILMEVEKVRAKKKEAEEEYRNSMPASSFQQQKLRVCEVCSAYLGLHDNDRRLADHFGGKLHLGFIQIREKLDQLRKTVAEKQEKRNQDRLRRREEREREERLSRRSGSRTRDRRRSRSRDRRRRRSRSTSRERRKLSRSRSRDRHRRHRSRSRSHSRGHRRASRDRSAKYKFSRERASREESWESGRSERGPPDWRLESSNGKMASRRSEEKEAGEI
UniProt P32019, sequence (P32019 whole entry, looked up): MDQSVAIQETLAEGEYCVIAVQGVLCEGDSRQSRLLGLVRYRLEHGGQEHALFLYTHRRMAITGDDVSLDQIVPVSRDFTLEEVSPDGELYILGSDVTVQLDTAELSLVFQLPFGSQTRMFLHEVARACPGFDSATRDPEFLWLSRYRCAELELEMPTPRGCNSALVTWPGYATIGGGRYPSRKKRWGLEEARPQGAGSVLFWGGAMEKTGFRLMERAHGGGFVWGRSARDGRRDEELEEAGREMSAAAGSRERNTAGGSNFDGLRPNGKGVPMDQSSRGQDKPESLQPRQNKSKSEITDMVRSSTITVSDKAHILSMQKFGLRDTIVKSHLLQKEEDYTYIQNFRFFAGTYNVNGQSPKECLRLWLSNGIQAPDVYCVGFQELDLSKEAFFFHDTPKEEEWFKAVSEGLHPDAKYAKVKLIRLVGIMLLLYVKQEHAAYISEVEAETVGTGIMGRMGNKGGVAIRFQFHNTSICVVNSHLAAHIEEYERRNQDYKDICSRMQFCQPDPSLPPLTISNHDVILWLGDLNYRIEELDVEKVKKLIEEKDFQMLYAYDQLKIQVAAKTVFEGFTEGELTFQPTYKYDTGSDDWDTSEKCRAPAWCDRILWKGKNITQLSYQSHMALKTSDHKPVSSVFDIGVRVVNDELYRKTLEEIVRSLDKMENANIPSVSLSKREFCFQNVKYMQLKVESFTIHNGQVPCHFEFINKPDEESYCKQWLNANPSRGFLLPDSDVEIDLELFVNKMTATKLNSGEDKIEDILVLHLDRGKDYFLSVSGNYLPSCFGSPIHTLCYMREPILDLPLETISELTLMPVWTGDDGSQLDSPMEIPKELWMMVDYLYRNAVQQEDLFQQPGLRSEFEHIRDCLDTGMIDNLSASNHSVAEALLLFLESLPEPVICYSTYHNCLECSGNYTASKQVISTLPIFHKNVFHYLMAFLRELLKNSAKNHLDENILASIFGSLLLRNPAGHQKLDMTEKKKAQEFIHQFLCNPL
UniProt Q9UI26, sequence (Q9UI26 whole entry, looked up): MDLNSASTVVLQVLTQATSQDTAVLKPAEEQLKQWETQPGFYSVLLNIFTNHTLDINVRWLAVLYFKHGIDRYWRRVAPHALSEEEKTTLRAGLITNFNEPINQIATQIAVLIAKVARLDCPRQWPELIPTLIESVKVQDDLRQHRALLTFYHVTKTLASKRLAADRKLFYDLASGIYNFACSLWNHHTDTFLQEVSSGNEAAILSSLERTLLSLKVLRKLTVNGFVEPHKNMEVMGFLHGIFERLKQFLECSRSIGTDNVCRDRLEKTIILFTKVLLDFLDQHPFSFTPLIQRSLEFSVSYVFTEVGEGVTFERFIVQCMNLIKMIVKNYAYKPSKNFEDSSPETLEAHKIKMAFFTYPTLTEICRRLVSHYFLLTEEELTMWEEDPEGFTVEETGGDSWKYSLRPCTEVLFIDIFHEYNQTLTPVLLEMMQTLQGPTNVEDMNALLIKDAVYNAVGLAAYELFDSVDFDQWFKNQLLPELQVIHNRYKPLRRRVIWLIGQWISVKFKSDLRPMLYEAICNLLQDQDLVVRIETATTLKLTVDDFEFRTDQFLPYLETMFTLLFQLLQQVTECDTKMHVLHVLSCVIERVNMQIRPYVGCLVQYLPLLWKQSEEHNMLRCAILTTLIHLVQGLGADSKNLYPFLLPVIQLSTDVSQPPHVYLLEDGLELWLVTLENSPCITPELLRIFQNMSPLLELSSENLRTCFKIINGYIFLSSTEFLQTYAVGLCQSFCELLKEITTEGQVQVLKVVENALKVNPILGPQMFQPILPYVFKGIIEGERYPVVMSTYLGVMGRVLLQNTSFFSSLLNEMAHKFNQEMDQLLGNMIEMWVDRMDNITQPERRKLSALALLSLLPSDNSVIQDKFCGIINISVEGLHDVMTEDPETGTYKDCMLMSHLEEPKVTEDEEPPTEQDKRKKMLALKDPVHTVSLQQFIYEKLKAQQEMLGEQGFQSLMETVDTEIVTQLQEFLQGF
UniProt Q13257, sequence (Q13257 whole entry, looked up): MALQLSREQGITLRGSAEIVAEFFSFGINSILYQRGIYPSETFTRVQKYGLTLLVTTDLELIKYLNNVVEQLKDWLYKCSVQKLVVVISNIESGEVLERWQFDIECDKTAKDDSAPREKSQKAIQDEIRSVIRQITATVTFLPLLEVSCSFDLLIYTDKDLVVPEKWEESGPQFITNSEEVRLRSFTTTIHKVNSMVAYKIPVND
UniProt Q6P1A2, sequence (Q6P1A2 whole entry, looked up): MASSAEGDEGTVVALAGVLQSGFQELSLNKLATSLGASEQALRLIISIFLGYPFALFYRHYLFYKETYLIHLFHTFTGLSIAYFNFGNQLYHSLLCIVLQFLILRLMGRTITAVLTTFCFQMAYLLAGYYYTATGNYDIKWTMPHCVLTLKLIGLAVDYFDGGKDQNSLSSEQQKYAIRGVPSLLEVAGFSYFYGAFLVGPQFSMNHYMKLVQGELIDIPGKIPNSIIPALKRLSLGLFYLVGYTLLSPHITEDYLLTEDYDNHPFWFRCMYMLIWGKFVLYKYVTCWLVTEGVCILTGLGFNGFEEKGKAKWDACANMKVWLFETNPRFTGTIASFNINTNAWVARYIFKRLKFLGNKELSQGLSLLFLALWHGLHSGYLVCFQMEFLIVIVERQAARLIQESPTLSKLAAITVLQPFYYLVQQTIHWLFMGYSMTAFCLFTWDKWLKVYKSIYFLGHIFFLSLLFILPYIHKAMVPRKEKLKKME
UniProt Q14681, sequence (Q14681 whole entry, looked up): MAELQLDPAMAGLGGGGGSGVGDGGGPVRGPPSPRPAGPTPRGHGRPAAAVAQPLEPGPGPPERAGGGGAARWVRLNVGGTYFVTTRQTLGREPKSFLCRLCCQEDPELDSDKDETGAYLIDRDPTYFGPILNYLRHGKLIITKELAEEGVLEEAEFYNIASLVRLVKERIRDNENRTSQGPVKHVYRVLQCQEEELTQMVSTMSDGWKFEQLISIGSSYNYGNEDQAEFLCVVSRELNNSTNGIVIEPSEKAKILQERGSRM
UniProt O95372, sequence (O95372 whole entry, looked up): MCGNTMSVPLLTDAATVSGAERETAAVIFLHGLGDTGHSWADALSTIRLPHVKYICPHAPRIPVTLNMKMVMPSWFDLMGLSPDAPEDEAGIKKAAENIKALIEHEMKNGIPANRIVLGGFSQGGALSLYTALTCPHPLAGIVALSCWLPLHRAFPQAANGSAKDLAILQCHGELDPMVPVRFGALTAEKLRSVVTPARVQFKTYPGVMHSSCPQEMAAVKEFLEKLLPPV
UniProt P14174, sequence (P14174 whole entry, looked up): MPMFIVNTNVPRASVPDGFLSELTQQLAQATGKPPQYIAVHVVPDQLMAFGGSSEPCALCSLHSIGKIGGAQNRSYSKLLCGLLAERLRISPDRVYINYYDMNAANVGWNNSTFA
UniProt P52294, sequence (P52294 whole entry, looked up): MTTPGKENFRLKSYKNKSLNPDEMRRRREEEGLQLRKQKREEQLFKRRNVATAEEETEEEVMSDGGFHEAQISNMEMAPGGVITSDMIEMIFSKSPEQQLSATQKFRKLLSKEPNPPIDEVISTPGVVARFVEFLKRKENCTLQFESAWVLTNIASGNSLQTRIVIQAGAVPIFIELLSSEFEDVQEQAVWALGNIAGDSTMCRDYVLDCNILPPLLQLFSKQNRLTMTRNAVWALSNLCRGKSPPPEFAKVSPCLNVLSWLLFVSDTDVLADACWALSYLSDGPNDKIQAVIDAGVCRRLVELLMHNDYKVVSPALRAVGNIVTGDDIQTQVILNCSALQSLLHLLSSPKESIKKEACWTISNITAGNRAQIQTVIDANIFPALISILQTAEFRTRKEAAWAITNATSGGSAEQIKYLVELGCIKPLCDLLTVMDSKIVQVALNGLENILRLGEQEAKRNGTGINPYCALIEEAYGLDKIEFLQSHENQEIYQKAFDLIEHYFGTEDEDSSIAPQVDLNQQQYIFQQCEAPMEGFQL

Compound in this experiment: Cc1cc(SCc2sc(-c3ccc(C(F)(F)F)cc3)nc2C)ccc1OCC(=O)O
As to the kind of experiment: log2 fold change, soluble protein after heating vs DMSO (PISA); higher = thermal stabilisation; K562 cells, 10 uM, 30 min; active = over 0.2 and 3.5 SD of the protein, either way, in both replicates (recomputed). A digest of the protocol: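 Thermal stability values are relative to control samples and come from duplicates. They are expressed as log2 fold changes. For measurement, K562 cells (2×10^6 cells/mL) received 10 μM compound for 30 min, and aliquots were heated for 3 min over 48°C-58°C, pooled, and extracted at 4°C in PBS with 0.5% NP-40. Soluble protein, the supernatant after 21,000xg for 90 min, was quantified by TMTpro 16plex LC-MS/MS with equalised channel sums.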
Consider LARP1 (UniProt Q6PKG0), for which the log2 fold change was 0.01 (inactive).
In the case of MEPCE (UniProt Q7L2J0), the log2 fold change was 0.04 (inactive).
Regarding MAD2L1 (UniProt Q13257), the log2 fold change was 0.037 (inactive).
As to KCTD2 (UniProt Q14681), the log2 fold change was -0.281 (inactive).
For the target LYPLA2 (UniProt O95372), the log2 fold change was 0.066 (inactive).
For the target INPP5B (UniProt P32019), the log2 fold change was 0.029 (inactive).
In the case of IPO11 isoform 2 (UniProt Q9UI26), the log2 fold change was 0.007 (inactive).
For MARCKS (UniProt P29966), the log2 fold change is 0.025 (inactive).
As for KIF2C (UniProt Q99661), the log2 fold change is 0.082 (inactive).
In the case of LPCAT3 (UniProt Q6P1A2), the log2 fold change was 0.027 (inactive).
KTN1 (UniProt Q86UP2): the log2 fold change is 0.097 (inactive).
As for MIF (UniProt P14174), the log2 fold change was -0.025 (inactive).
As for LUC7L3 (UniProt O95232), the log2 fold change was 0.02 (inactive).
Turning to LUC7L (UniProt Q9NQ29), the log2 fold change was 0.033 (inactive).
Take KPNA1 (UniProt P52294): the log2 fold change is -0.008 (inactive).
With KSR1 (UniProt Q8IVT5), the log2 fold change was -0.017 (inactive).
For the target MAP2K2 (UniProt P36507), the log2 fold change was -0.01 (inactive).
